Among the data in PubChem BioAssay are z-score and composite z-score values, retold here.

The nature of experiment [1]: optical density shifts of acrAB sulA E. coli – strain DRC41, OD650, 48 h, E. coli filamentation inducer project, primary screen (AID 1152).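 Also: E. coli MC1000 strain DRC41 lacking acrAB efflux pump and sulA.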 Particulars: higher = more signal, called active from +8 up or from −8 down.
Experiment [2] is described as follows: probe aLefty1 binding on compound microarray – biochemical, small-molecule microarray, 635/667 nm fluorescence, primary screen (AID 1153).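 Also: score merges spot fluorescence with signal-to-noise ratio from the scanned slide images.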 The settings on record: higher = more signal.
Experiment [3] in a line: plasmodial surface anion channel blockers, osmotic lysis – cell-based, P. falciparum Indochina, OD700, 1 h, primary screen (AID 1154). The settings on record: P. falciparum Indochina infected RBC osmotic lysis, higher = more signal, called active from +8 up or from −8 down.
The nature of experiment [4]: plasmodial surface anion channel blockers, osmotic lysis – cell-based, P. falciparum Indochina, OD700, 2 h, primary screen (AID 1155).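 Also: lysis reports solute entry through the parasite surface anion channel PSAC.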 Particulars: P. falciparum Indochina infected erythrocytes, higher = more signal, called active from +8 up or from −8 down.
The nature of experiment [5]: changes in parasitized red cell lysis, either direction – P. falciparum Indochina, OD700, 3 h, PSAC antagonist project, primary screen (AID 1156). The settings on record: P. falciparum-infected erythrocytes, osmotic lysis, higher = more signal, called active from +8 up or from −8 down.
Experiment [6] can be described thus: plasmodial surface anion channel blockers, osmotic lysis – cell-based, P. falciparum Indochina, OD700, 18 h, primary screen (AID 1157). The settings on record: P. falciparum Indochina infected erythrocytes, osmotic lysis OD700, 18 h; higher = more signal, called active from +8 up or from −8 down.
The nature of experiment [7]: S6 kinase pathway phospho-S6 level changes – cell-based, A549, cytoblot, luminescence, serum-stimulated, primary screen (AID 1158).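 Also: serum-stimulated A549 lung adenocarcinoma cells; signal is phosphorylated S6 detected by cytoblot immunostaining with HRP secondary.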 Particulars: 5 h, higher = more signal.
In experiment [8] the target is NADPH oxidase 2 (Homo sapiens) (UniProt P04839). As to the kind of experiment: compounds shifting NOX2 Amplex Red fluorescence – cell-based, HEK293-NOX2, PMA-stimulated, NOX inhibitor project, primary screen (AID 1159). Also: test concentration not given here. Particulars: 45 min, higher = more signal, called active from +8 up or from −8 down.
Chain of NADPH oxidase 2 (Homo sapiens) (P04839 whole entry, looked up): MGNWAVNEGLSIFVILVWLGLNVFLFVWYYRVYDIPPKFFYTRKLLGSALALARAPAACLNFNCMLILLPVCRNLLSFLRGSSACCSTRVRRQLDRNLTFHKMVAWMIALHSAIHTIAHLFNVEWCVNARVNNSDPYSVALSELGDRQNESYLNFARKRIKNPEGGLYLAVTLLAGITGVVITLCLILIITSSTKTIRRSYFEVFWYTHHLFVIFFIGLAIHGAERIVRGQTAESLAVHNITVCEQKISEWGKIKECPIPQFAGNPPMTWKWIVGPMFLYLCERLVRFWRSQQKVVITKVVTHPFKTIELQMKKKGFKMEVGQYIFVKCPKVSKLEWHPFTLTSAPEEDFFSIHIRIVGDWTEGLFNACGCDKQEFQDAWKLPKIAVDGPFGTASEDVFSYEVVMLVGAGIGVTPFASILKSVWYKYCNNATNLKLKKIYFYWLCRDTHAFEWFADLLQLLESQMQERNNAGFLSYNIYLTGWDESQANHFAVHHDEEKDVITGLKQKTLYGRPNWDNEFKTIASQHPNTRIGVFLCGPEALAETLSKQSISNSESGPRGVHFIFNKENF
Experiment [9] has as its target NADPH oxidase 4 (Homo sapiens) (UniProt Q9NPH5). The experiment in a line: compounds shifting NOX4 Amplex Red fluorescence – cell-based, HEK293-NOX4, tetracycline-induced, NOX inhibitor project, primary screen (AID 1160). The settings on record: HEK293-NOX4, Amplex Red H2O2 fluorescence, 45 min; higher = more signal, called active from +8 up or from −8 down.
Experiment [10] concerns the target NADPH oxidase 5 (Homo sapiens) (UniProt Q96PH1). The experiment in a line: compounds shifting NOX5 Amplex Red fluorescence – cell-based, HEK293-NOX5, NOX inhibitor project, primary screen (AID 1161). The settings on record: HEK293-NOX5, ionomycin, 45 min, higher = more signal.
The nature of experiment [11]: compound effects on lung adenocarcinoma cell viability – A549, calcein-AM fluorescence, 48 h, basal, profiling panel (AID 1162). Also: test concentration not given here. Particulars: higher = more signal.
The nature of experiment [12]: compound effects on differentiated 3T3-L1 adipocyte viability – cell-based, 3T3-L1 adipocytes, calcein-AM fluorescence, 48 h, basal, profiling panel (AID 1163). Also: test concentration not given here. The settings on record: 3T3-L1 adipocytes viability, higher = more signal.
The nature of experiment [13]: compound effects on hepatocellular carcinoma cell viability – HepG2, calcein-AM fluorescence, 48 h, basal, profiling panel (AID 1164). Also: test concentration not given here. Particulars: higher = more signal.
A short description of experiment [14]: compound effects on multiple myeloma cell viability – MM1S, calcein-AM fluorescence, 48 h, basal, profiling panel (AID 1165).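 Also: viability of MM1S multiple myeloma cells under basal unstimulated conditions; test concentration not given here.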 The settings on record: higher = more signal.
Experiment [15] in a line: calcein-AM signal in unstimulated myeloma cells – cell-based, calcein-AM fluorescence, 48 h, PK04 Diversity Set, profiling panel (AID 1166).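 Also: cells grown under basal conditions without added stimulus; test concentration not given here.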 Particulars: RPMI8226 myeloma viability, higher = more signal.
Experiment [16] is described as follows: JC-1 mitochondrial signal, unstimulated HepG2 cells – cell-based, JC-1 fluorescence, 24 h, 100 nL compound, profiling panel (AID 1167). Also: test concentration not given here. The settings on record: HepG2 mitochondrial potential, higher = more signal.
Experiment [17] is described as follows: JC-1 mitochondrial signal, unstimulated adipocytes – cell-based, JC-1 fluorescence, 3T3-L1 adipocytes, 24 h, 100 nL compound, profiling panel (AID 1168). Also: test concentration not given here. Particulars: JC-1 mitochondrial fluorescence, higher = more signal, called active from +8 up or from −8 down.
Experiment [18] is described as follows: JC-1 mitochondrial signal, unstimulated myeloma cells – cell-based, JC-1 fluorescence, RPMI8226, 24 h, 100 nL compound, profiling panel (AID 1169). Also: test concentration not given here. The settings on record: JC-1 mitochondrial potential fluorescence, higher = more signal.
Experiment [19] can be described thus: JC-1 mitochondrial signal, unstimulated MM1S myeloma – cell-based, JC-1 fluorescence, 24 h, 100 nL compound, profiling panel (AID 1170). Also: test concentration not given here. The settings on record: MM1S mitochondrial potential, higher = more signal.
A short description of experiment [20]: resazurin metabolic signal in A549 cells – cell-based, resazurin fluorescence, 24 h, PK04 Diversity Set, profiling panel (AID 1171). Also: test concentration not given here. The settings on record: A549 viability, higher = more signal, called active from +8 up or from −8 down.

Activity calls are given as the source filed them.

Chain of NADPH oxidase 5 (Homo sapiens) (Q96PH1 whole entry, looked up): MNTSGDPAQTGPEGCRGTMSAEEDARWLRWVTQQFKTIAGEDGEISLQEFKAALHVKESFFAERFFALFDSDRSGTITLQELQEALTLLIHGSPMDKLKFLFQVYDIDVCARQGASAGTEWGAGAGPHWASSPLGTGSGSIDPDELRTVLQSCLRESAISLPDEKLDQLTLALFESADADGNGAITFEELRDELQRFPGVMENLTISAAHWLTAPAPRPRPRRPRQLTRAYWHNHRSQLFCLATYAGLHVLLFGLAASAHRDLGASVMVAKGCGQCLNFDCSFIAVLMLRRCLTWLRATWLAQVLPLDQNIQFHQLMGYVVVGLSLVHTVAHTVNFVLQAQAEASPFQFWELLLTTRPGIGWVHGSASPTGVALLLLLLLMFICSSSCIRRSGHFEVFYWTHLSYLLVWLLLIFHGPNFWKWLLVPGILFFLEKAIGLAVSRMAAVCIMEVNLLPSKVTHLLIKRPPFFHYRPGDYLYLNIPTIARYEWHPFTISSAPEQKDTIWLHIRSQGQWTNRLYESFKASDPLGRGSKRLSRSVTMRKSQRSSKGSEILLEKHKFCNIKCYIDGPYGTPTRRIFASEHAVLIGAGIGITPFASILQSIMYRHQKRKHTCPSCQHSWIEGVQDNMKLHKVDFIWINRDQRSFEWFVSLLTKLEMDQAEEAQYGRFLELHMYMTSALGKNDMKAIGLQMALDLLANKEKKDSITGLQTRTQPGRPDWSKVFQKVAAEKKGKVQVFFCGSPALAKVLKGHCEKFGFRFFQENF
Chain of NADPH oxidase 4 (Homo sapiens) (Q9NPH5 whole entry, looked up): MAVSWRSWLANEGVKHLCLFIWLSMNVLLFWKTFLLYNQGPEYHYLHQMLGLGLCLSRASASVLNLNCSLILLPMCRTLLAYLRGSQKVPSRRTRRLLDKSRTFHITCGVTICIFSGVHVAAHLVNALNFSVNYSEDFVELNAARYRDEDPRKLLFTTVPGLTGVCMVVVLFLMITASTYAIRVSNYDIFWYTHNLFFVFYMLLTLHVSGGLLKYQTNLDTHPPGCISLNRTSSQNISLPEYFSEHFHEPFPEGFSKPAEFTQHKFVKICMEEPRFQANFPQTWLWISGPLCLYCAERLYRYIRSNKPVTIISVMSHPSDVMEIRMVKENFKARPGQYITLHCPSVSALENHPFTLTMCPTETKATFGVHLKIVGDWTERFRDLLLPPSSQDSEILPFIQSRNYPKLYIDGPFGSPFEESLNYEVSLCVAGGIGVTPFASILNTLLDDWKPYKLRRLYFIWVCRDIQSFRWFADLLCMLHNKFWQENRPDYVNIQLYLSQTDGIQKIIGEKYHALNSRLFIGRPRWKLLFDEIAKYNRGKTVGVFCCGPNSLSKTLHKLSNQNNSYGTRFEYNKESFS

As for `CCCCC(CC)C(O)C1C=CC2C(=O)N(c3ccccc3)C(=O)C2N1Nc1ccc(C#N)cc1` (stereo not given), the z-score in experiment [1] was 0.344 (inactive); in experiment [3], 9.85 (active); in experiment [4], 2.68 (inactive); in [5], 1.89 (inactive); in experiment [6], 1.54 (inactive); in experiment [7], -0.423. Besides, the z-score was 0.414 (inactive) in experiment [8]; -2.2 (inactive) in experiment [9]; -1.91 in [10]; 1.99 in [11]; -0.494 in experiment [12]; 2.34 in [13]. In addition, the z-score was 0.0084 in experiment [14]; 0.368 in experiment [15]; -1.31 in experiment [16]; -1.61 (inactive) in [17]; 0.0604 in experiment [18]; -0.679 in [19]. Moreover, the z-score in experiment [20] is 0.857 (inactive). This compound also yielded a composite z-score in [2] of 0.834.
As for `CCOc1cc(C(O)C2C=CC3C(=O)NC(=O)C3N2Nc2ccc(Cl)cc2Cl)ccc1O` (stereo not given), the z-score in experiment [1] was -1.36 (inactive); in experiment [3], 0.588 (inactive); in experiment [4], 0.0352 (inactive); in [5], 0.0675 (inactive); in [6], 1.1 (inactive); in experiment [7], -1.04. Besides, the z-score in experiment [8] was -1.26 (inactive); in [9], -1.88 (inactive); in experiment [10], -2.05; in [11], -1.33; in experiment [12], -0.337; in [13], -0.672. In addition, the z-score is -0.433 in experiment [14]; -0.236 in experiment [15]; -1.19 in experiment [16]; -1.05 (inactive) in experiment [17]; -0.76 in experiment [18]; 0.172 in experiment [19]. For the same compound, the z-score in experiment [20] is -0.873 (inactive). This compound also gave a composite z-score in [2] of -0.101.
`N#Cc1ccc(NN2C(C(O)c3ccc(Br)cc3)C=CC3C(=O)N(c4ccccc4)C(=O)C32)cc1` (stereo not given): the z-score in experiment [1] was -0.922 (inactive); in [3] it was 14.8 (active); in experiment [4], 2.9 (inactive); in experiment [5] it was 0.419 (inactive); in experiment [6], -0.348 (inactive); in experiment [7] it was 0.717. Also, the z-score in experiment [8] is -2.6 (inactive); in experiment [9], -4.29 (inactive); in experiment [10], -3.45; in [11], 0.647; in experiment [12] it was 0.0175; in experiment [13], 1.11. The z-score is -0.615 in [14]; 0.201 in experiment [15]; -0.574 in experiment [16]; 0.507 (inactive) in [17]; 0.244 in experiment [18]; 0.0172 in [19]. Also, the z-score in experiment [20] was -0.421 (inactive). The compound further came in with a composite z-score in experiment [2] of 0.57.
With `NC(=O)NCC#Cc1ccc2c(c1)[C@]1(C(=O)N2)[C@H](c2ccccc2OCCO)N2[C@H](c3ccccc3)[C@H](c3ccccc3)OC(=O)[C@H]2[C@@H]1C(=O)NC[C@H](O)c1ccccc1`, the z-score in experiment [1] was 2.83 (inactive); in [3], 0.925 (inactive); in [4], -0.918 (inactive); in experiment [5], -0.313 (inactive); in [6] it was -1.54 (inactive); in [7] it was 2.83. Besides, the z-score in experiment [8] is 1.74 (inactive); in experiment [9], 0.869 (inactive); in experiment [10] it was 0.062; in experiment [11], 1.2; in experiment [12], 0.37; in experiment [13], -0.13. Also, the z-score in experiment [14] is 0.493; in [15], 0.865; in [16], -0.159; in experiment [17], 0.43 (inactive); in [18], 0.208; in experiment [19], 0.359. In addition, the z-score in experiment [20] was 0.635 (inactive). The compound further returned a composite z-score in [2] of -0.103.
Turning to `COCCOC(=O)N1C(=O)[C@@]2(c3cc(C#CCCO)ccc31)[C@H](c1ccc(OCCO)cc1)N1[C@H](c3ccccc3)[C@H](c3ccccc3)OC(=O)[C@H]1[C@@H]2C(=O)Nc1nc2ccccc2s1`, the z-score in experiment [1] is -0.0929 (inactive); in [3], 3.74 (inactive); in [4], 1.5 (inactive); in experiment [5], 0.258 (inactive); in experiment [6], 0.678 (inactive); in [7], -0.115. Also, the z-score is 1.58 (inactive) in [8]; 1.26 (inactive) in [9]; 1.43 in experiment [10]; -0.255 in experiment [11]; 0.561 in experiment [12]; 0.779 in [13]. For the same compound, the z-score in [14] was -0.981; in experiment [15] it was -0.0413; in experiment [16], -3.68; in experiment [17] it was -1.38 (inactive); in [18], -0.78; in [19], -1.81. In addition, the z-score in experiment [20] is -0.5 (inactive). Further, the composite z-score in [2] came to 0.181.
